The results in this text go back to PubChem BioAssay (NCATS).

The nature of assay [1]: qHTS of pediatric cancer cell lines to identify multiple opportunities for drug repurposing: Primary screen for A673 cells (AID 1347092). Also: potency is read from the fitted curve at half-maximal effect; nearly all actives have a fitted effect of over 45% in size. Put shortly:
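Titration-based qHTS on A673 cells: MIPE compounds spanned 11 points (0.78 nM to 46 µM final), NPC compounds 8 points (0.59 nM to 46 µM final). Viability after 48 h was measured by ATP luminescence.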
(In general: Quantitative high-throughput screening tests each substance at several concentrations.)

Assay [2] in a line: qHTS of pediatric cancer cell lines to identify multiple opportunities for drug repurposing: Primary screen for SK-N-MC cells (AID 1347093). Also: potency is read from the fitted curve at half-maximal effect. Put shortly: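 Metabolically active cells were quantified by ATP-dependent luminescence (CellTiter-Glo, 15 min at room temperature) following 48 h treatment. Cells had been plated at 500-1,000 per well and settled for 5 h beforehand.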
Assay [3] is described as follows: qHTS of pediatric cancer cell lines to identify multiple opportunities for drug repurposing: Primary screen for NB-EBc1 cells (AID 1347095). Also: potency is read from the fitted curve at half-maximal effect. Put shortly:
(§1)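 CRCs from 8- or 11-point titrations (lowest final 0.59 nM NPC, 0.78 nM MIPE). Cell viability: CellTiter-Glo after 48 h incubation, 15 min room-temperature development, luminescence imaging.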

Assay [4] is described as follows: qHTS of pediatric cancer cell lines to identify multiple opportunities for drug repurposing: Primary screen for Saos-2 cells (AID 1347097). Also: potency is read from the fitted curve at half-maximal effect; nearly all actives have a fitted effect of over 40% in size. Summed up: as §1
Assay [5] is described as follows: qHTS of pediatric cancer cell lines to identify multiple opportunities for drug repurposing: Primary screen for SK-N-SH cells (AID 1347098). Also: nearly all actives have a fitted effect of over 65% in size. Also: potency is read from the fitted curve at half-maximal effect. Summed up:
(§2)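 Cells (500-1,000/well) rested 5 h, then received compounds for 48 h; metabolically active cells were measured by CellTiter-Glo luminescence. Final concentrations spanned up to 46 µM (MIPE, 11-point) or 0.59 nM-46 µM (NPC, 8-point) in primary screens, 11-point in follow-ups.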

The nature of assay [6]: qHTS of pediatric cancer cell lines to identify multiple opportunities for drug repurposing: Primary screen for NB1643 cells (AID 1347099). Also: potency is read from the fitted curve at half-maximal effect; nearly all actives have a fitted effect of over 50% in size. Put shortly:
as §1

The nature of assay [7]: qHTS of pediatric cancer cell lines to identify multiple opportunities for drug repurposing: Primary screen for LAN-5 cells (AID 1347100). Also: potency is read from the fitted curve at half-maximal effect. Summed up: as §2
The nature of assay [8]: qHTS of pediatric cancer cell lines to identify multiple opportunities for drug repurposing: Primary screen for BT-12 cells (AID 1347101). Also: nearly all actives have a fitted effect of over 25% in size. Also: potency is read from the fitted curve at half-maximal effect. Put shortly:
as §2

Assay [9] can be described thus: qHTS of pediatric cancer cell lines to identify multiple opportunities for drug repurposing: Primary screen for OHS-50 cells (AID 1347103). Also: potency is read from the fitted curve at half-maximal effect; nearly all actives have a fitted effect of over 40% in size. Summed up:
as §2

Assay [10] in a line: qHTS of pediatric cancer cell lines to identify multiple opportunities for drug repurposing: Primary screen for RD cells (AID 1347104). Also: potency is read from the fitted curve at half-maximal effect; nearly all actives have a fitted effect of over 55% in size. Summed up:
as §1

The nature of assay [11]: qHTS of pediatric cancer cell lines to identify multiple opportunities for drug repurposing: Primary screen for Rh30 cells (AID 1347107). Also: nearly all actives have a fitted effect of over 75% in size. Also: potency is read from the fitted curve at half-maximal effect. Put shortly:
as §2

Assay [12] in a line: qHTS of pediatric cancer cell lines to identify multiple opportunities for drug repurposing: Primary screen for Rh41 cells (AID 1347108). Also: potency is read from the fitted curve at half-maximal effect; nearly all actives have a fitted effect of over 70% in size. Summed up: as §1
Assay [13] in a line: qHTS of pediatric cancer cell lines to identify multiple opportunities for drug repurposing: Primary screen for Rh18 cells (AID 1347102). Also: nearly all actives have a fitted effect of over 65% in size. Also: potency is read from the fitted curve at half-maximal effect. Put shortly: as §2
A short description of assay [14]: qHTS of pediatric cancer cell lines to identify multiple opportunities for drug repurposing: Primary screen for MG 63 (6-TG R) cells (AID 1347105). Also: potency is read from the fitted curve at half-maximal effect; nearly all actives have a fitted effect of over 50% in size. Summed up:
as §1

A short description of assay [15]: qHTS of pediatric cancer cell lines to identify multiple opportunities for drug repurposing: Primary screen for BT-37 cells (AID 1347094). Also: potency is read from the fitted curve at half-maximal effect. Put shortly: as §1
A short description of assay [16]: qHTS of pediatric cancer cell lines to identify multiple opportunities for drug repurposing: Confirmatory screen for NB1643 cells (AID 1347109). Also: potency is read from the fitted curve at half-maximal effect; nearly all actives have a fitted effect of over 45% in size. Summed up:
as §2

A short description of assay [17]: qHTS of pediatric cancer cell lines to identify multiple opportunities for drug repurposing: Confirmatory screen for A673 cells (AID 1347110).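 Also: potency is read from the fitted curve at half-maximal effect; cells exposed to compound for 48 h before the viability read; nearly all actives have a fitted effect of over 65% in size.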 Put shortly:
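Forty-eight-hour viability assay. Follow-up compounds ran at 11-point dilutions; positive control bortezomib at 2.3 uM final, neutral control DMSO.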

The nature of assay [18]: qHTS of pediatric cancer cell lines to identify multiple opportunities for drug repurposing: Confirmatory screen for SK-N-MC cells (AID 1347111).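 Also: potency is read from the fitted curve at half-maximal effect; cells exposed to compound for 48 h before the readout; nearly all actives have a fitted effect of over 70% in size.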 Summed up:
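Seed 500-1,000 cells/well; rest 5 h at 37 degrees C. Pin-transfer compounds, 11-point titration. Incubate 48 h. Add CellTiter-Glo, 15 min RT, read luminescence.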

Assay [19] is described as follows: qHTS of pediatric cancer cell lines to identify multiple opportunities for drug repurposing: Primary screen for U-2 OS cells (AID 1347096). Also: nearly all actives have a fitted effect of over 50% in size. Summed up:
as §2

Assay [20] is described as follows: qHTS of pediatric cancer cell lines to identify multiple opportunities for drug repurposing: Primary screen for control Hh wild type fibroblast cells (AID 1347106).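 Also: series mostly up to about 46 µM; a drop in luminescence marks cytotoxicity and a rise apparent proliferation; nearly all actives have a fitted effect of over 55% in size.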 Put shortly:
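Cells (500-1,000/well) in growth media were settled 5 h at 37 degrees C, then given compounds for 48 h. Viability was read as CellTiter-Glo luminescence. Primary runs used MIPE at 11 points (0.78 nM-46 µM) and NPC at 8 points (0.59 nM-46 µM); follow-ups used 11 points.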

Inconclusive results are not listed. Activity calls are given as the source filed them. Calls follow the shape of the dose curve; as a rule, active = well fitted curve in the direction sought with a large enough effect; inconclusive = small, poorly fitted or top-dose-only effect, or another doubt; inactive = no such curve, though single readings can be large; an effect the other way counts as inactive or inconclusive.

For the compound `c1ccc(CNc2nc(NCc3ccccc3)c3ccccc3n2)cc1`, the Potency in assay [1] is 4.69 µM (active); in [2], 11.8 µM (active); in assay [3], 23.5 µM (active); in assay [4] it was 18.7 µM (active); in [5] it was 6.81 µM (active); in [6], 18.7 µM (active). Besides, the Potency in assay [7] was 20.9 µM (active); in [8] it was 24.3 µM (active); in assay [9] it was 30.6 µM (active); in assay [10], 16.6 µM (active); in assay [11], 23.5 µM (active); in assay [12], 18.7 µM (active).
On to `C[C@H](NCc1ccc(OCc2cccc(F)c2)cc1)C(N)=O`, for which the Potency in assay [1] is 5.9 µM (active); in [2], 2.64 µM (active); in assay [3], 10.5 µM (active); in assay [4], 16.6 µM (active); in assay [5], 30.4 µM (active); in assay [6], 14.8 µM (active). In addition, the Potency in assay [7] was 7.43 µM (active); in assay [13] it was 20.9 µM (active); in assay [9], 4.85 µM (active); in assay [10] it was 16.6 µM (active); in [14] it was 18.7 µM (active); in assay [12] it was 18.7 µM (active).
For the compound `CCOC(=O)N1CCN([N+]([O-])=NOc2ccc([N+](=O)[O-])cc2C#N)CC1`, the Potency in assay [1] is 1.18 µM (active); in [2], 10.5 µM (active); in [15], 7.69 µM (active); in assay [3], 5.26 µM (active); in assay [6], 3.72 µM (active); in [7], 4.18 µM (active). In addition, the Potency in assay [8] was 3.06 µM (active); in [9], 3.43 µM (active); in [10], 4.69 µM (active); in assay [16], 3.69 µM (active); in assay [17], 2.61 µM (active); in assay [18], 3.29 µM (active). The Potency result in assay [5] and in [11] was “inactive” throughout.
With `COc1ccc(C[C@@H](C)[C@@H](C)Cc2ccc(OC)c(OC)c2)cc1OC`, the Potency in [1] was 0.935 µM (active); in assay [2] it was 0.833 µM (active); in assay [3], 0.118 µM (active); in assay [4], 1.05 µM (active); in [7], 0.187 µM (active); in [8] it was 0.863 µM (active). Besides, the Potency was 0.685 µM (active) in assay [9] and 10.4 µM (active) in assay [18]. For the same compound, the Potency result in assay [5], in assay [13] and in assay [11] was “inactive” throughout.
In the case of `CCNC(=O)c1cc2c(-c3cc(OCCN4CCCC4)c(Cl)cc3Cl)nc(N)nc2s1`, the Potency is 1.18 µM (active) in assay [1]; 2.64 µM (active) in [2]; 0.935 µM (active) in assay [3]; 3.72 µM (active) in [4]; 3.04 µM (active) in assay [5]; 2.64 µM (active) in [6]. Also, the Potency in assay [7] is 1.48 µM (active); in [9], 3.85 µM (active); in [10], 1.48 µM (active); in [14] it was 14.8 µM (active). In addition, the Potency entry in assay [19], in assay [8], in assay [20] and in assay [11] was “inactive” in each case.
`Cc1nc(NC(=O)N2CCC[C@@H]2C(N)=O)sc1-c1ccnc(C(C)(C)C(F)(F)F)c1`: the Potency is 9.35 µM (active) in [1]; 0.059 µM (active) in [2]; 1.48 µM (active) in assay [3]; 9.35 µM (active) in assay [6]; 5.9 µM (active) in [7]; 0.485 µM (active) in assay [9]. The Potency in [10] was 0.372 µM (active); in assay [14], 1.18 µM (active); in assay [12], 4.18 µM (active); in assay [17], 16.5 µM (active); in [18] it was 5.22 µM (active). For the same compound, the Potency result in assay [19] was “inactive”.
As to `O=C(NC1CC1)c1cccc(-c2ccc3c(NC(=O)C4CC4)n[nH]c3c2)c1`, the Potency is 0.372 µM (active) in assay [1]; 0.372 µM (active) in assay [2]; 3.43 µM (active) in assay [15]; 2.96 µM (active) in assay [4]; 1.71 µM (active) in assay [5]; 0.935 µM (active) in [6]. The Potency in assay [7] was 2.09 µM (active); in assay [13], 2.96 µM (active); in assay [9], 3.85 µM (active); in assay [10], 0.935 µM (active); in [14] it was 1.48 µM (active); in assay [12] it was 2.96 µM (active). Also, the Potency was 4.14 µM (active) in assay [17] and 8.27 µM (active) in assay [18]. In assay [11], the Potency result was “inactive”.
